Screening data deposited in PubChem BioAssay by Broad Institute.
Hits are enriched below; roughly 2.4% of the tested compounds scored in any of these assays.
STAT3 SMM: STAT3 binders, primary screen, biochemical, small molecule microarray, single point, set 2. His-STAT3 binding, anti-His fluorescence. hit rate 0.2% among 17,000. calls only. AID 624138, 2012;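 active = compounds whose four printed spots each show fluorescence over background unusually high for their array block, chance value under 7%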
Myc binder: binders of human c-Myc, primary screen, biochemical, small molecule microarray, anti-His fluorescence | Myc proto-oncogene protein (Homo sapiens), P01106 | His-c-Myc binding | calls only | hit rate 1.5% among 17,000 | AID 624141, 2012;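 active = spot fluorescence over background with P-value below 7% in all four replicate spots, showing protein binding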;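 note: score is binary with 100 for all four spots passing and 0 otherwise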
Target sequence (P01106 whole entry, looked up): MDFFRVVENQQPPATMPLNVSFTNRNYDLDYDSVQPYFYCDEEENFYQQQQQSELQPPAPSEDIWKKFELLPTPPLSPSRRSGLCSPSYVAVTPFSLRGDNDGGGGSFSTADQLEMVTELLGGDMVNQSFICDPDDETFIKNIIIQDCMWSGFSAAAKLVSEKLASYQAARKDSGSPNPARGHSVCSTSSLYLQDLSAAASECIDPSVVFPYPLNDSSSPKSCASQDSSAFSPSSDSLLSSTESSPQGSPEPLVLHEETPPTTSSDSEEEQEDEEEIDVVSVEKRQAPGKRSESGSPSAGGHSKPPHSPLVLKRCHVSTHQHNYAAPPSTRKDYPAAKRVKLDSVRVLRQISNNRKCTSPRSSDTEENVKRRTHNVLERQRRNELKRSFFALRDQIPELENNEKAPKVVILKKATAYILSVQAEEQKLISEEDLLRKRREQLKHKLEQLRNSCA
mut p53 SMM: binders of human mutant p53, primary screen, biochemical, small molecule microarray, anti-GST fluorescence. hit rate 0.4% among 17,000. AID 624136, 2012. calls only. small molecule microarray binding;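 active = compounds whose four printed spots each glow above background more than chance allows, each with a p-value under 7%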
NFkB binder: binders of NF-kB p50 subunit, primary screen, biochemical, small molecule microarray, anti-His fluorescence; Nuclear factor NF-kappa-B p105 subunit (Homo sapiens), P19838; anti-His fluorescence binding; calls only; hit rate 1.3% among 17,000; AID 624139, 2012;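 active = spot fluorescence over background significantly raised, with a chance value under 7% in all four replicate spots of the compound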;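 note: probe protein is his-tagged human p50 processed subunit at 1 µg/ml; raw spot fluorescence signals with no normalization applied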
Starred values were filed as active, the others as inactive; i = inactive; . = not tested or not shown; + = active, no number.

SMILES	STAT3 SMM	Myc binder	mut p53 SMM	NFkB binder
C=C(C(=O)O[C@H]1C/C=C(/C)C[C@H](O)[C@H]2[C@H](C)C(=O)O[C@@H]2/C=C\1C)[C@@H]1CCC(=C)[C@@H]2C[C@H](O[C@@H]3O[C@H](CO[C@H]4OC[C@](O)(CO)[C@H]4O)[C@@H](O)[C@H](O)[C@H]3O)C(=C)[C@@H]2C1	i	i	i	i
C#C[C@]1(O)CC[C@H]2[C@@H]3CCC4=Cc5oncc5C[C@]4(C)[C@H]3CC[C@@]21C	i	+	.	i
CNC[C@@H]1Oc2ncc(-c3cc4ccccc4o3)cc2C(=O)N([C@H](C)CO)C[C@@H]1C	i	i	i	i
CC(C)=CCc1c(O)cc(O)c2c1OC(c1ccccc1)CC2=O (configuration not stated)	i	i	i	i
C[C@@H]1CCCCO[C@H](CN(C)C(=O)c2ccccc2)[C@@H](C)CN([C@H](C)CO)C(=O)c2cc(NC(=O)Nc3ccc4c(c3)OCO4)ccc2O1	i	i	i	i
C=C1[C@@H]2CC[C@H]3[C@@]4(C)C(C[C@H](OC(=O)[C@]5(C)O[C@@H]5C)[C@]3(C2)[C@@H]1OC(C)=O)[C@](C)(C(=O)OC)CC[C@H]4OC(C)=O (some centres not stated)	i	i	i	i
COc1ccc(NC(=S)NCCn2cc(Br)cn2)cc1OC	i	i	i	i
C[C@H](CO)N1C[C@H](C)[C@@H](CN(C)CC2CC2)OCCCC[C@H](C)Oc2ccc(NC(=O)NC3CCCCC3)cc2C1=O	i	i	i	i
C[C@@H]1CCCCO[C@H](CN(C)C(=O)Nc2cccc3ccccc23)[C@@H](C)CN([C@@H](C)CO)C(=O)c2cc(NC(=O)c3ccncc3)ccc2O1	i	+	i	+
COCc1c(Br)c(C)nc(OCC(=O)O)c1C#N	i	+	i	+
Cc1noc(C)c1NC(=O)Nc1ccc2c(c1)C(=O)N([C@@H](C)CO)C[C@@H](C)[C@@H](CN(C)C(=O)C1CCCCC1)OCCCC[C@H](C)O2	i	+	i	i
Cn1c(=O)oc2cc(S(=O)(=O)NCCC(=O)O)ccc21	i	i	i	i
COc1cc2c(cc1OC)CN(C(=O)[C@@H]1[C@H]3C(=O)O[C@H](c4ccccc4)[C@H](c4ccccc4)N3[C@H](c3ccccc3OCCO)[C@@]13C(=O)Nc1ccc(C#CCNC(N)=O)cc13)CC2	i	i	i	+
C=C1CCC2(C(=O)OC3OC(CO)C(O)C(O)C3OC3OCC(O)C(O)C3O)CCC3(C)C(=CCC4C5(C)CCC(OC6OC(CO)C(O)C(O)C6O)C(C)(CO)C5CCC43C)C2C1 (configuration not stated)	i	i	i	i
CC(C)NC(=O)N(C)C[C@@H]1OCCCC[C@H](C)Oc2ccc(NC(=O)Nc3cccc4ccccc34)cc2C(=O)N([C@@H](C)CO)C[C@H]1C	i	i	i	i
C[C@@H]1CN([C@@H](C)CO)C(=O)Cc2cc(NC(=O)CCN3CCOCC3)ccc2O[C@H]1CN(C)Cc1ccc(-c2ccccc2)cc1	i	+	i	i
O=C(O)CSc1c[nH]c2ccccc12	i	+	i	i
C[C@@H]1CN([C@H](C)CO)C(=O)c2cccc(NC(=O)Nc3ccc(C(F)(F)F)cc3)c2O[C@@H]1CN(C)S(C)(=O)=O	i	i	i	i
COc1ccc(OC)c(NC(=O)c2ccc(C)c(S(=O)(=O)Nc3ccc(C)cc3)c2)c1	i	i	i	i
C[C@@H]1CCCCO[C@@H](CN(C)C(=O)Nc2ccc(C(F)(F)F)cc2)[C@H](C)CN([C@@H](C)CO)C(=O)c2cc(NC(=O)c3ccncc3)ccc2O1	i	+	i	+
COc1ccc(OCC(=O)Nc2ccc(NC(=O)c3ccco3)c(OC)c2)cc1	i	i	i	i
C[C@H](CO)N1C[C@H](C)[C@@H](CN(C)Cc2ccc(C(F)(F)F)cc2)OCc2cnnn2CCCC1=O	i	+	i	+
COCCNC(=S)Nc1nc(OC)cc(OC)n1	i	+	i	i
Cc1nc(SCC(=O)Nc2ccc3ccccc3c2)n[nH]1	i	i	i	i
C[C@H](CO)N1C[C@H](C)[C@@H](CN(C)C)OCCCC[C@H](C)Oc2ccc(NC(=O)Nc3cccc4ccccc34)cc2C1=O	i	i	+	i
O=C(O)CNS(=O)(=O)c1cc(Cl)c(Cl)cc1Cl	i	+	+	+
CC1(C)CC[C@]2(C(=O)O)CC[C@]3(C)C(=CCC4[C@@]5(C)CC[C@H](O[C@@H]6O[C@H](C(=O)O)[C@@H](O[C@@H]7OC[C@@H](O)[C@H](O)[C@H]7O)[C@H](O)[C@H]6O)C(C)(C)C5CC[C@]43C)C2C1 (some centres not stated)	i	+	i	+
